Laboratory results reported in the supplement of paper PMC6411743.
± gives the standard deviation of the averaged measurements. About 6,500 targets were measured; listed, in parts, are those with the largest changes and a random draw of the rest.

Compound: Nc1ncnc2c1ncn2[C@@H]1O[C@H](COP(=O)(O)OP(=O)(O)OP(=O)(O)O)[C@@H](O)[C@H]1O [adenosine triphosphate]
Experiment: NP40-soluble protein abundance relative to vehicle (solubility fold change) (ratio); higher = more soluble protein in presence of ATP
How it was run: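 Jurkat crude lysate prepared with a Dounce homogeniser was treated at eight concentrations spanning 0.1 to 10 mM, 10 min at room temperature then 3 min at 37 °C. Solubilisation with 0.8% NP40 and benzonase and ultracentrifugation preceded TMT labelling of the supernatant for LC-MS/MS. Fold change against the detergent-processed vehicle was determined per replicate from vsn-normalised intensities, across three independent experiments.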

Chain of UniProt Q9UHB6 (Q9UHB6 whole entry, one chain of several): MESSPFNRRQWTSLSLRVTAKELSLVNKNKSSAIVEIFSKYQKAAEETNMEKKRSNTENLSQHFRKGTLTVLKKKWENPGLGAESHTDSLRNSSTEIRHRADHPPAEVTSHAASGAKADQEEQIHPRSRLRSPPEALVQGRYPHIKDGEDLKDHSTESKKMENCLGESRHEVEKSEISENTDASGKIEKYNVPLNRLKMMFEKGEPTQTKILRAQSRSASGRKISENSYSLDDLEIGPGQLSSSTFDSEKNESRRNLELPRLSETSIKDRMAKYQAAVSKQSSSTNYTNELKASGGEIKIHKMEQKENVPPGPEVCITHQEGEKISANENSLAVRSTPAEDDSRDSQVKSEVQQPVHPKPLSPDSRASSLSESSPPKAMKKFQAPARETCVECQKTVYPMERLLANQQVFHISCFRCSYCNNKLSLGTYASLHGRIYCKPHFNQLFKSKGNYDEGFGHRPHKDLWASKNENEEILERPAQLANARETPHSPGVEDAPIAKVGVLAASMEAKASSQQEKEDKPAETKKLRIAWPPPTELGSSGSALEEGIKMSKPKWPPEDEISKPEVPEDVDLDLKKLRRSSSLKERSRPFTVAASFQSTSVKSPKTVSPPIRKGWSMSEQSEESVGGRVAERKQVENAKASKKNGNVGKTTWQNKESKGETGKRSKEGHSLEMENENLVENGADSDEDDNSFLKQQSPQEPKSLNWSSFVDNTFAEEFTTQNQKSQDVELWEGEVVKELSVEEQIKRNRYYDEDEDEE
Chain of UniProt Q9UP95 (Q9UP95 whole entry): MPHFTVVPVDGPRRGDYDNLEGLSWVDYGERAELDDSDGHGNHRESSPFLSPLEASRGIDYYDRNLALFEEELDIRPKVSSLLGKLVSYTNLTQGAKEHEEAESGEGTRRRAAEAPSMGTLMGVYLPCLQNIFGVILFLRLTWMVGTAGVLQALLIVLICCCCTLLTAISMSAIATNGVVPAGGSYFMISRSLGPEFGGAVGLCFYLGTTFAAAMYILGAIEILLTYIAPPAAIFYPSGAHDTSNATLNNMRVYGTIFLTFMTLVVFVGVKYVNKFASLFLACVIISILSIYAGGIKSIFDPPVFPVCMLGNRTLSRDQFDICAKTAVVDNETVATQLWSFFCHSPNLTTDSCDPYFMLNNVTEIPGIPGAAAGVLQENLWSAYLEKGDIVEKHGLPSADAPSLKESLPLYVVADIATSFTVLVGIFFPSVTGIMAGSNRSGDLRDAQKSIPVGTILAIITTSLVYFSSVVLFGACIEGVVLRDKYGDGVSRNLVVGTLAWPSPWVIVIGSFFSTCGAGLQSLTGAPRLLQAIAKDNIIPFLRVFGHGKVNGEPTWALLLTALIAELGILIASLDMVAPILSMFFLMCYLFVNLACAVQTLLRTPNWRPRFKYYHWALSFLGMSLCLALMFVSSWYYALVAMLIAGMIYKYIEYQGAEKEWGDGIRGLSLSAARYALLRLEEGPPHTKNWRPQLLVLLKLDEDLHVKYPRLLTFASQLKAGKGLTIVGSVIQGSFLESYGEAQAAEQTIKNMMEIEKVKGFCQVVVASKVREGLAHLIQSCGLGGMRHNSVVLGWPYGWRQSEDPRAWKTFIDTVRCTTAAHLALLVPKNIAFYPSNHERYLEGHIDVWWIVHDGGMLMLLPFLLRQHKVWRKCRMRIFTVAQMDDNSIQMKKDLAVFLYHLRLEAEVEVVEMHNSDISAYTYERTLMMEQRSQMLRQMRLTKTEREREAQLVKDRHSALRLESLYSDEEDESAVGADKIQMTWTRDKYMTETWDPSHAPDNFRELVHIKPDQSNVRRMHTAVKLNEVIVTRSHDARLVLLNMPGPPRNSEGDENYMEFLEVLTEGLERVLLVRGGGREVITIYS
Chain of UniProt Q9Y570 (Q9Y570 whole entry): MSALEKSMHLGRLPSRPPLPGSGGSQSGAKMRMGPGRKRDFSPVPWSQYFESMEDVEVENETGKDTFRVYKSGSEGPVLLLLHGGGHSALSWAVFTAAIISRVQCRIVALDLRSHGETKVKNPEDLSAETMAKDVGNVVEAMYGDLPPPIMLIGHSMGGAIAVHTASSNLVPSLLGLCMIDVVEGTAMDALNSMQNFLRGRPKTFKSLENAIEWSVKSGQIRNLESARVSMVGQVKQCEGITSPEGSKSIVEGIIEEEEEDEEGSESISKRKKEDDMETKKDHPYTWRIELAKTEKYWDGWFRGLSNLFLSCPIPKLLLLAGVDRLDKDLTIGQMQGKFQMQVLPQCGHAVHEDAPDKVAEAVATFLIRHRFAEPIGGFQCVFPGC
Chain of UniProt Q9Y3I0 (Q9Y3I0 whole entry): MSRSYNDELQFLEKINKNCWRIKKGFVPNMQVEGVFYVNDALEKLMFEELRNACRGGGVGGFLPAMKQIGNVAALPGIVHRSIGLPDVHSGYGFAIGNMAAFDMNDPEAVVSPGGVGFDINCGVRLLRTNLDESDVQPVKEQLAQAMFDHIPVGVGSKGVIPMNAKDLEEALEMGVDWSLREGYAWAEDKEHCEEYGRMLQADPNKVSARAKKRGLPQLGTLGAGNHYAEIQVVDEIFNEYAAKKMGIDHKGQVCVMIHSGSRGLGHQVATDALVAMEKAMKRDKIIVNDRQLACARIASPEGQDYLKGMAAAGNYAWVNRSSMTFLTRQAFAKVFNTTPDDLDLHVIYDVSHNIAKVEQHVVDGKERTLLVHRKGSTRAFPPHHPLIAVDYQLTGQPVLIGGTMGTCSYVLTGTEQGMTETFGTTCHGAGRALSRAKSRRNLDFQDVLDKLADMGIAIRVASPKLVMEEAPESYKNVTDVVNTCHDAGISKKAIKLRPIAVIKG
Chain of UniProt Q9Y383 (Q9Y383 whole entry): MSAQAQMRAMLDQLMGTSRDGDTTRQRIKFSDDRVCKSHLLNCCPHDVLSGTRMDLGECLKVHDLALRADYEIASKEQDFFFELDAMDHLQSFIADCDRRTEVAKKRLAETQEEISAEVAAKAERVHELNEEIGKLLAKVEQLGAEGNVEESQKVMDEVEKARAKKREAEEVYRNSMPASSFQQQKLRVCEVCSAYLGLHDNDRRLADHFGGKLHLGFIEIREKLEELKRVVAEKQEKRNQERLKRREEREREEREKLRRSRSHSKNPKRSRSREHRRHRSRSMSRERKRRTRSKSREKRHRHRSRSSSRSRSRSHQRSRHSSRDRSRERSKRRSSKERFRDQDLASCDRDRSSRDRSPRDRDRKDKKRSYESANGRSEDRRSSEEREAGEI
Chain of UniProt Q9Y5P4 (Q9Y5P4 whole entry): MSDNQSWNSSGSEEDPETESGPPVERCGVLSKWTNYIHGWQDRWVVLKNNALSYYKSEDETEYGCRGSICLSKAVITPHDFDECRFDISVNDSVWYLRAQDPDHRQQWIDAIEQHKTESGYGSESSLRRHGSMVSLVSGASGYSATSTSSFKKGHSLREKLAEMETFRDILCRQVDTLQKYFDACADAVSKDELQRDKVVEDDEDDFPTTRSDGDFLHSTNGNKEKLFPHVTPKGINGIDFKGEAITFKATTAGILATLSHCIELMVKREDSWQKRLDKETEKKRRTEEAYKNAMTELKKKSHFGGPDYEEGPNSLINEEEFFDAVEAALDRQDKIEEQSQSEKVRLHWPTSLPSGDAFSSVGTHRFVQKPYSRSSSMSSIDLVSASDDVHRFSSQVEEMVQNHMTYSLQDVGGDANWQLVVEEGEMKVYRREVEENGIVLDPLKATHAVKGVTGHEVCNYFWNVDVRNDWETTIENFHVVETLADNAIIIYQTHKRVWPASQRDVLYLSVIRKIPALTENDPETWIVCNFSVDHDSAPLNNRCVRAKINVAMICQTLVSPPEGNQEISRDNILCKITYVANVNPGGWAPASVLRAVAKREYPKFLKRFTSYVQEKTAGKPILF
Chain of UniProt Q9ULE6 (Q9ULE6 whole entry): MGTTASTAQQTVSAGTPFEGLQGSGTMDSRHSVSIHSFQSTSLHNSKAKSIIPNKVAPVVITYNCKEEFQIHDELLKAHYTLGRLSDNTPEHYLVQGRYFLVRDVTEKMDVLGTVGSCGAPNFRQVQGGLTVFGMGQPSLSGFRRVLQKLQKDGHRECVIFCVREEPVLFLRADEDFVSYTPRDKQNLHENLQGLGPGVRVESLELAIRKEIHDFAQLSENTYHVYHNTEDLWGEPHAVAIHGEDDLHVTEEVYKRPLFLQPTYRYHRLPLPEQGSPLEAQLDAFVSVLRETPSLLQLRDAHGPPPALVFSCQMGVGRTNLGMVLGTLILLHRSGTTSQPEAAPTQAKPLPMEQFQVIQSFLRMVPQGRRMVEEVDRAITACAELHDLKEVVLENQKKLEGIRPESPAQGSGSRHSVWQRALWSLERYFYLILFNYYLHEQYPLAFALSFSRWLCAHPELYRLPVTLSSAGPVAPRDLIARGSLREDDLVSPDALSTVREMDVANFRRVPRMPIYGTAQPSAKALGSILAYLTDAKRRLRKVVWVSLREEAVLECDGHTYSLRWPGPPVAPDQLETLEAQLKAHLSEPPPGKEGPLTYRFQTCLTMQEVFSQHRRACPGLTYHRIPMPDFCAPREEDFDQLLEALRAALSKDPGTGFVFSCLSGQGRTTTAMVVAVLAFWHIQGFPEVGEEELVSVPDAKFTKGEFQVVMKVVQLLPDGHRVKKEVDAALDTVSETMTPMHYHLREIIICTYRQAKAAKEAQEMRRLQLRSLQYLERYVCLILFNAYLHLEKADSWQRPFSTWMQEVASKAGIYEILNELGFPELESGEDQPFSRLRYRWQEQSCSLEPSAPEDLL
Chain of UniProt Q9Y303 (Q9Y303 whole entry): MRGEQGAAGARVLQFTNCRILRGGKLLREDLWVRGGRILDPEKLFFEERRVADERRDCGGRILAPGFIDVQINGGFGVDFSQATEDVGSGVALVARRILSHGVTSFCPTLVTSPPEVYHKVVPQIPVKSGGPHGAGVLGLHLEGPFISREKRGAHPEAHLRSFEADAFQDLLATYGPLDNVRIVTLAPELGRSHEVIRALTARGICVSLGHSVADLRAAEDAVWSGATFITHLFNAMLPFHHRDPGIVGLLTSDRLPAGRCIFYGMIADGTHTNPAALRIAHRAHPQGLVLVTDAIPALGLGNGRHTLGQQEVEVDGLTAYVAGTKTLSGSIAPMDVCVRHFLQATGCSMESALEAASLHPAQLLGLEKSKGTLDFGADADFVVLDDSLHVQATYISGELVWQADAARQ

Target	NP40-soluble protein abundance (concentration: 1mM)	NP40-soluble protein abundance (concentration: 2mM)	NP40-soluble protein abundance (concentration: 4mM)	NP40-soluble protein abundance (concentration: 6mM)	NP40-soluble protein abundance (concentration: 8mM)	NP40-soluble protein abundance (concentration: 10mM)
NOP58 (UniProt Q9Y2X3)	1.08 ± 0.062	1.1 ± 0.054	1.2 ± 0.054	1.35 ± 0.079	1.51 ± 0.042	1.71 ± 0.13
UniProt Q9UP95|Q9UP95-5|Q9UP95-6	0.956 ± 0.1	0.979 ± 0.12	0.964 ± 0.11	1.03 ± 0.058	0.909 ± 0.099	0.989 ± 0.035
TMED3 (UniProt Q9Y3Q3)	1.08 ± 0.12	1.07 ± 0.12	1.06 ± 0.086	1.04 ± 0.13	1.06 ± 0.057	1.04 ± 0.088
UniProt Q9Y5P4|Q9Y5P4-2|Q9Y5P4-3	0.9555 ± 0.0053	0.974 ± 0.025	0.948 ± 0.011	0.949 ± 0.024	0.93 ± 0.011	0.954 ± 0.026
UniProt Q9ULV4|Q9ULV4-2|Q9ULV4-3	1.08 ± 0.086	1.16 ± 0.1	1.24 ± 0.11	1.4 ± 0.12	1.43 ± 0.13	1.52 ± 0.16
UniProt Q9ULI0|Q9ULI0-2	1.69 ± 0.34	1.83 ± 0.46	1.86 ± 0.57	1.86 ± 0.44	1.75 ± 0.44	1.72 ± 0.48
UniProt Q9UHB6|F8VQE1|Q9UHB6-2	1.05 ± 0.14	1.16 ± 0.14	1.35 ± 0.16	1.56 ± 0.21	1.62 ± 0.12	1.86 ± 0.18
PPME1 (UniProt Q9Y570)	0.951 ± 0.039	0.972 ± 0.056	0.956 ± 0.037	0.933 ± 0.085	0.941 ± 0.023	0.953 ± 0.058
LUC7L2 (UniProt Q9Y383)	1.84 ± 0.14	1.95 ± 0.034	2.05 ± 0.038	2.21 ± 0.066	2.12 ± 0.087	2.11 ± 0.095
TEX264 (UniProt Q9Y6I9)	0.918 ± 0.028	0.919 ± 0.024	0.91 ± 0.041	0.916 ± 0.061	0.867 ± 0.058	0.886 ± 0.029
MRPS2 (UniProt Q9Y399)	1.11 ± 0.13	0.951 ± 0.12	0.932 ± 0.071	0.917 ± 0.17	0.944 ± 0.12	0.884 ± 0.088
UniProt Q9Y3I0	0.997 ± 0.038	0.974 ± 0.025	0.979 ± 0.043	1.04 ± 0.04	1.02 ± 0.048	1.02 ± 0.048
UniProt Q9UKI8|Q9UKI8-5	0.986 ± 0.039	0.998 ± 0.025	1 ± 0.059	0.993 ± 0.041	0.953 ± 0.021	0.977 ± 0.054
UniProt Q9Y6X3	0.977 ± 0.053	1.06 ± 0.086	1.15 ± 0.25	1.09 ± 0.26	0.98 ± 0.057	1.11 ± 0.22
UniProt Q9Y303|Q9Y303-2|Q9Y303-3	0.995 ± 0.056	1.03 ± 0.069	1.03 ± 0.083	0.973 ± 0.12	1.02 ± 0.086	0.995 ± 0.063
UniProt Q9UL15|Q9UL15-2	0.964 ± 0.032	0.988 ± 0.024	0.976 ± 0.035	0.993 ± 0.018	0.971 ± 0.01	0.979 ± 0.029
DBR1 (UniProt Q9UK59)	1.04 ± 0.066	1.03 ± 0.066	1.02 ± 0.051	0.973 ± 0.11	1.03 ± 0.056	1.03 ± 0.044
UniProt Q9ULE6	1.08 ± 0.084	1.03 ± 0.12	1.06 ± 0.092	0.991 ± 0.1	1.05 ± 0.045	1.02 ± 0.048
